# D1 ag: agonists of human D1 dopamine receptor; HEK293 T-REx D1 cells, calcium flux, agonist mode; P21728; 1% of 360,000 active; AID 504660; activation, % at 2 µM; further: 0% is about no effect
#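 Agonism was scored from calcium flux recorded over 180 s (1 read/s) after pintool compound addition, following a 10-cycle baseline. Cells were inducible force-coupled HEK293 TREx D1, plated overnight at 30 C and loaded with no-wash calcium dye.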
# Epigenetic derep: regulators of epigenetic silencing causing reporter derepression in mouse cells. AID 1865. 0.2% of 280,000 active. murine LDR cells, GFP reporter derepression, 30 h. Potency, µM (highest dose often 53.9 µM), without a hit: at the top dose GFP activation, usual class: activators; active means well fitted activation curve with a large enough effect; further: potency means the concentration at half of the fitted maximal effect; % of control where 0% means no effect; nearly all actives have a fitted effect of over 60% in size
#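 Derepression of a silenced CMV-GFP reporter in murine LDR cells is scored by enumerating GFP-positive cells with a laser-scanning microplate cytometer after 30 hours of treatment at 37 C.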
# D1 PAM: human D1 dopamine receptor positive modulation | potentiation, % at 10 µM | P21728 | 0.036% of 360,000 active | HEK293 TREx D1 cells, calcium flux, dopamine EC20 potentiation; in the data active means potentiation above about 30%; further: 0% is about no effect
# TRHR PAM: allosterically enhances the human TRH receptor. P34981. TRHR cells, fluo-8 calcium fluorescence, EC20 TRH enhancement. enhancement, % at 2 µM. 0.66% of 360,000 active; in the data active means enhancement above about 30%; further: 0% is about no effect
# Target sequence (P34981 whole entry, looked up): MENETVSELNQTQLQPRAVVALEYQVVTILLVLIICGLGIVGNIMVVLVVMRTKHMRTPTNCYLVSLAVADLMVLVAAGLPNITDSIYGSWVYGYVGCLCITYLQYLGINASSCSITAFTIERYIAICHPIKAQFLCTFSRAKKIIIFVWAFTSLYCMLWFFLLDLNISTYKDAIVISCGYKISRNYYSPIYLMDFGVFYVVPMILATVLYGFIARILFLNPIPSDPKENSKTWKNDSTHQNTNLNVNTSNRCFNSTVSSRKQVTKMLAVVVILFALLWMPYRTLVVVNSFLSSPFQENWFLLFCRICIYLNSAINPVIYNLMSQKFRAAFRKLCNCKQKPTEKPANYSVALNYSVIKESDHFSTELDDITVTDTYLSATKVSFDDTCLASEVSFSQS
#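 TRHR-expressing cells loaded with fluo-8 calcium dye were read kinetically (ex 480/em 530) during compound addition, then stimulated with an EC20 of TRH (10 nM final). Enhancement of the Gq-mediated intracellular calcium response was scored.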
# TRHR agonist: agonists of human TRH receptor. P34981. TRHR cells, calcium flux fluo-8, FDSS agonist mode. activation, % at 2 µM. 0.18% of 360,000 active. AID 493084; further: 0% is about no effect
#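 Steps: seed TRHR cells overnight; add fluo-8 no-wash Ca dye, RT 30 min–1.5 h; record 10 s baseline; pin-transfer compounds; monitor fluorescence 1 cycle/s for the agonist window. Calcium increases flag candidate agonists.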
# D1 antagonist: antagonists of human D1 dopamine receptor; P21728; 3.2% of 360,000 active; HEK293 TREx D1 cells, calcium flux, dopamine EC80; stronger effect = lower value; activity change, negative = inhibition, % at 10 µM; AID 504652; in the data active means activity change below about -30%; further: on the % scale 0 is the no-effect control and ±100 the full control effect
#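 HEK293 T-REx cells expressing inducible, force-coupled D1 receptor; no-wash Ca dye, 30–90 min RT. Cmpd → 180 s read at 1 Hz → EC80 DA → 180 s read.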
# * hit, by the source's call; ? = inconclusive; nt = no result given; ! = a repeat was not active; [ ] = another dose, or the depositor's remark. In the library only some 4.6% were active in any assay of this set; here they are far more common. Unless noted, no stated cut-off is given here; in the data, active means activation above about 30%; inactive means the rest.
SMILES,D1 ag,Epigenetic derep,D1 PAM,TRHR PAM,TRHR agonist,D1 antagonist
C[C@]12CC[C@@H]3c4ccc(O)cc4CC[C@H]3[C@@H]1CC[C@H]2O,nt,3%,nt,nt,nt,nt
CCCNc1nc(C)cc(-c2cc(C(=O)NCc3ccccc3)on2)n1,6,0%,-1,1,1,-30*
Cc1onc(-c2ccccc2)c1C(=O)Nc1ncc([N+](=O)[O-])s1,43*,nt,-8,-4,1,-32*
CCCN(CCC)CCNS(=O)(=O)c1ccc2c(c1)oc(=O)n2C,3,0%,-6,-4,-2,-9
CN(C)c1ccc(NC(=O)Cn2c(SCc3ccc(F)cc3)nc3cccnc32)cc1,2,2%,-3,-3,0,2
CC(=O)c1ccc(N2CCN(C(=O)c3nn(Cc4ccccc4)c(=O)c4ccccc34)CC2)cc1,3,3%,-7,1,0,-45*
CCOc1cccc(-c2c(C(=O)N/N=C/c3cccs3)nnn2-c2nonc2N)c1,30*,nt,10,22,1,51
COc1ccc(COC(=O)N/N=C2/C[C@@H](O)[C@@H](O)[C@@H]3[C@H]4C(=O)N(c5ccc(F)cc5F)C(=O)[C@@H]4CC[C@H]23)cc1,nt,0%[10.1 µM],nt,nt,nt,nt
CC(=O)N(Cc1c(C)nn(-c2ccccc2)c1Cl)c1ccc(Cl)cc1,nt,-1%,nt,nt,nt,nt
Cc1cc(OCC(=O)OCC(=O)NC2CCCC2)ccc1Cl,9,nt,-5,0,0,-36*
CN1CCCC(CC2Oc3ccccc3Sc3ccccc32)C1 (centres undefined),49*,0%,-12,8,2,-74*
CCc1ccc(NC(=O)CSc2nc(=O)n(Cc3ccncc3)c3c2CCC3)cc1,0,2%,-1,-2,0,nt
Cn1nccc1/C=C(/C#N)S(=O)(=O)c1ccccc1,3,2%,0,-2,1,-1
Cc1ccccc1NS(=O)(=O)c1ccc(C(=O)N2CCC2)cc1,-1,nt,5,14,0,-63*
COc1ccc(CNC(=O)c2sc3nc4n(c(=O)c3c2C)CCCCC4)cc1,50*,1%,-3,0,15,-5
CS(=O)(=O)N1CCC(C(=O)Nc2cc(Cl)ccc2Cl)CC1,1,0%,1,4,-1,2
O=C(NC1CCN(Cc2ccc(Cl)cc2)CC1)c1cn(-c2ccccc2)nc1-c1cccnc1,2,nt,nt,7,1,-50*
COc1ccc(NC(=O)CSc2ncnc3c2nnn3-c2ccc(F)cc2)c(OC)c1,2,12%,-4,-5,1,-34*
CN(C)c1ccc(-c2nc(NC3CCNCC3)c3ccccc3n2)cc1,nt,2.8µM*,nt,nt,nt,nt
COC(=O)[C@H]1[C@H]2C[C@@H]3c4[nH]c5cc(OC)ccc5c4CCN3C[C@H]2C[C@@H](OC(=O)c2ccc(N)cc2)[C@@H]1OC,3,?,4,15,2,-66*
CCCCc1ccc(Nc2nc(CCC)cc(=O)[nH]2)cc1,1,10%,0,5,-1,2
CC(=O)Nc1cccc(NC(=O)COc2ccccc2C)c1,7,nt,-7,6,0,-39*
O=C(Cn1ccc2ccccc2c1=O)N1CCN(Cc2ccc3c(c2)OCO3)CC1,-1,-1%,-4,4,0,-57*
O=C(COc1ccc2c3c(c(=O)oc2c1)CCC3)Nc1ccc(CN2CCOCC2)cc1,2,nt,-3,33*,0,-2
O=C(N/N=C/c1sc(=O)n(Cc2ccc(Br)cc2)c1Cl)c1ccco1,14,nt,7,6,-1,-49*
SMILES,D1 ag,Epigenetic derep,D1 PAM,TRHR PAM,TRHR agonist,D1 antagonist
COc1cccc(/C=N/n2c(N)c(S(=O)(=O)c3cccs3)c3nc4ccccc4nc32)c1OC,4,3%,-7,4,0,-8
Cc1c(C(=O)N2CCN(c3ccc([N+](=O)[O-])cc3)CC2)sc2ncn(CC(=O)N3CCOCC3)c(=O)c12,54*,nt,nt,11,-2,9
COc1ccc(OCCOCCOc2ccc(C)cc2[N+](=O)[O-])cc1,8,-1%,2,-1,0,-7
COc1ccc(CCNC(=O)CCc2c(C)nc3c(-c4ccc(F)cc4)c(C)nn3c2C)cc1OC,0,-1%,-3,3,-1,6
O=C(Nc1ccc(F)cc1)Nc1ccc2snnc2c1,48*,-3%,-4,-6,3,-31*
NC(=O)C1CN(C(=O)c2nn(Cc3ccccc3)c(=O)c3ccccc23)c2ccccc2O1 (centres undefined),5,nt,5,37*,0,26
O=C(c1ccco1)N(Cc1ccc([N+](=O)[O-])cc1)c1ccc(Br)cc1,-1,-1%,-2,1,0,0
O=C(NCC1CCN(Cc2cccc(F)c2)CC1)c1cc2ccc3cccnc3c2[nH]1,-1,-1%,-4,4,-1,-2
Cc1ccc(C)c(CN2C(=O)c3ccccc3Sc3ccc(C(=O)NC4CCCC4)cc32)c1,-2,-4%,-2,-4,0,-6
CCOc1ccc2[nH]c(=O)c(CN(CC3CCCN3CC)C(=O)NCc3ccccc3)cc2c1 (centres undefined),3,0%,5,2,0,-50*
Cc1ccc2nc3sc(C(=O)NCc4ccco4)c(N)c3cc2c1,19,16µM*,-1,-1,5,-12
Cc1ccc(-n2nc3c(c2NC(=O)c2ccco2)CS(=O)(=O)C3)c(C)c1,1,nt,-4,3,0,-5
Cc1ccc(N2CCN(C(=O)CCc3nc4ccccc4[nH]3)CC2)c(C)c1,6,-2%,2,-13,0,-35*
CCN1CCN(c2nc3c(c(=O)[nH]c(=O)n3C)n2CCSc2nc3ccccc3s2)CC1,0,1%,4,-1,-1,-6
O=C(c1cc2c(=O)n3ccccc3nc2s1)N1CCN(Cc2ccc3c(c2)OCO3)CC1,0,3%,-1,-3,0,-31*
O=C(O)/C=C\C(=O)Nc1ccc(N2CCN(c3ccc(F)cc3)CC2)cc1,0,-1%,-4,-2,-1,12
Cc1cc(-c2ccc(C)c(S(=O)(=O)Nc3cccc(C)n3)c2)on1,0,4%,2,3,0,-44*
Cc1cc(N2CCOCC2)nc(NCc2ccccc2)n1,45*,-3%,-6,-1,0,-63*
O=C(N/N=C/c1ccc([N+](=O)[O-])o1)c1ccc(NS(=O)(=O)c2cccs2)cc1,1,?,-3,6,-1,-89*
Cc1ccc(CNC(=O)C2CCCN(c3nnc(-n4c(C)ccc4C)s3)C2)cc1 (centres undefined),-3,4%,-3,1,-2,9
CCOC(=O)c1ccc(CN(Cc2ccc(F)cc2)S(=O)(=O)c2ccc(F)cc2)cc1,27,5%,-1,-7,2,-25
